Experimental findings from PubChem BioAssay (NCI) are described below.

This is part of a sample that, as a whole, favours compounds with a hit. Of some 83,000 tested, about 20% had one in any assay.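 Treatment: one concentration, 48 hours, 96-well format. Scoring: percent growth, with anything below 10 considered active.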 Unmarked numbers belong to inactive results. Activity calls are given as the source filed them.

Test systems include NCI-H23 lung; NCI-H226 lung; NCI-H322M lung; HOP-62 NSCLC; NCI-H460 lung; HOP-92 NSCLC; NCI-H522 lung; A549/ATCC NSCLC; 786-0 renal; COLO 205 colon; DU-145 prostate; K-562 leukemia; MALME-3M melanoma; MDA-MB-231 breast; RXF 393 renal; SF-268 CNS; SF-295 CNS; SF-539 CNS; UACC-257 melanoma; M14 melanoma.
Holding throughout (experiment): NCI-60 one-dose screen, 48 h (100 = growth as untreated, 0 = no growth, -100 = all killed)
Conditions in all cases: 10 µM unless noted

For the compound `Oc1c(CCl)cc(Cl)cc1Cc1cc(Cl)cc(Cc2cc(Cl)cc(CCl)c2O)c1O`, the growth was 5.68% (active) with NCI-H23 lung; 32.4% in the experiment with NCI-H226 lung; 4.12% (active) with NCI-H322M lung; 57.2% in the experiment on HOP-62 NSCLC; 11.9% in the experiment on NCI-H460 lung; -18.3% (active) with HOP-92 NSCLC. For the same compound, the growth is -10.9% (active) in the experiment with NCI-H522 lung; 46.5% in the experiment on A549/ATCC NSCLC; 55.3% with 786-0 renal; 68.3% in the experiment with COLO 205 colon; 44% with DU-145 prostate; 7.26% (active) in the experiment on K-562 leukemia. The growth with MALME-3M melanoma was 27.9%; with MDA-MB-231 breast it was 40.2%; in the experiment with RXF 393 renal, 45.4%; in the experiment with SF-268 CNS, 17.1%; in the experiment on SF-295 CNS, 62.7%; in the experiment with SF-539 CNS it was 40.7%. The figures for the growth with UACC-257 melanoma and in the experiment with M14 melanoma were 36.1% and 27.1%, respectively.

Take `Nc1ccc(C(=O)Nc2cccc(C(=O)Nc3ccc4c(O)c(N=Nc5ccc(N=Nc6ccc(S(=O)(=O)O)cc6)cc5)c(S(=O)(=O)O)cc4c3)c2)cc1`: the growth in the experiment with NCI-H23 lung was 96.8%; in the experiment with NCI-H226 lung, 111%; with NCI-H322M lung it was 101%; in the experiment with HOP-62 NSCLC it was 98.5%; in the experiment on NCI-H460 lung, 105%; with HOP-92 NSCLC, 108%. Moreover, the growth in the experiment with NCI-H522 lung was 92.3%; in the experiment with A549/ATCC NSCLC, 102%; in the experiment on 786-0 renal, 103%; in the experiment with COLO 205 colon it was 114%; in the experiment with DU-145 prostate, 107%; with K-562 leukemia, 88.1%. The growth was 93.8% in the experiment on MALME-3M melanoma; 101% in the experiment with MDA-MB-231 breast; 109% in the experiment on RXF 393 renal; 102% with SF-268 CNS; 104% with SF-295 CNS; 102% in the experiment with SF-539 CNS. The growth in the experiment on UACC-257 melanoma is 111%; in the experiment with M14 melanoma, 97.3%.

In the case of `COc1ccc(-c2cc(-c3nnc(SCC(=O)Nc4ccc(C(C)=O)cc4)o3)c3ccccc3n2)cc1`, the growth was 0.0219% (active) with NCI-H23 lung; 17.1% in the experiment with NCI-H226 lung; 79.9% in the experiment with NCI-H322M lung; -33.9% (active) in the experiment on HOP-62 NSCLC; -54.4% (active) in the experiment on NCI-H460 lung; -10.1% (active) in the experiment with HOP-92 NSCLC. In addition, the growth in the experiment on NCI-H522 lung was -28.7% (active); with A549/ATCC NSCLC, 22.3%; in the experiment on 786-0 renal, -72.3% (active); with COLO 205 colon, 21.7%; in the experiment with DU-145 prostate it was 6.34% (active); in the experiment on K-562 leukemia, 35.2%. In addition, the growth was -52.7% (active) in the experiment with MALME-3M melanoma; -23.9% (active) in the experiment with MDA-MB-231 breast; -4.69% (active) in the experiment on RXF 393 renal; 33.8% with SF-268 CNS; 42.5% with SF-295 CNS; 12.3% in the experiment on SF-539 CNS. Besides, the growth in the experiment with UACC-257 melanoma was 68.3%; with M14 melanoma, 5.23% (active).

For `CCN1CCN(c2ccc(NC(=O)Nc3nc4ccc(-c5ccccc5OC)cc4s3)cc2)CC1`, the growth with NCI-H23 lung was -16.8% (active); in the experiment with NCI-H226 lung it was 56.6%; with NCI-H322M lung, -86% (active); with HOP-62 NSCLC, -66.2% (active); in the experiment with NCI-H460 lung, -64.4% (active); in the experiment on HOP-92 NSCLC, 2.16% (active). Also, the growth in the experiment on NCI-H522 lung is -78.1% (active); in the experiment on A549/ATCC NSCLC, -77.1% (active); in the experiment on 786-0 renal it was -80.7% (active); in the experiment on COLO 205 colon, -73.2% (active); in the experiment on DU-145 prostate, -84.4% (active); in the experiment on K-562 leukemia it was -67.4% (active). For the same compound, the growth was -80.3% (active) with MALME-3M melanoma; -74% (active) in the experiment with MDA-MB-231 breast; -74.2% (active) with RXF 393 renal; -59.4% (active) in the experiment with SF-268 CNS; -79.9% (active) in the experiment on SF-295 CNS; -82.6% (active) in the experiment with SF-539 CNS. In addition, the values for the growth in the experiment on UACC-257 melanoma and in the experiment on M14 melanoma were -71.9% (active) and -70.1% (active), respectively.

For `O=c1c2ccccc2oc2ccc(OCCCCCCN3CCCCCC3)cc12`, the growth in the experiment on NCI-H23 lung is 39.2%; with NCI-H226 lung, 74.1%; in the experiment with NCI-H322M lung, 74.3%; in the experiment with HOP-62 NSCLC it was 74.1%; with NCI-H460 lung, 35%; in the experiment on HOP-92 NSCLC, 74.6%. Besides, the growth is 46% in the experiment on NCI-H522 lung; 40.4% in the experiment on A549/ATCC NSCLC; 27.1% in the experiment on 786-0 renal; -5.01% (active) with COLO 205 colon; 65.6% with DU-145 prostate; 2.32% (active) in the experiment with K-562 leukemia. The growth in the experiment with MALME-3M melanoma was -47.2% (active); with MDA-MB-231 breast it was 43.7%; in the experiment on RXF 393 renal, 36.8%; in the experiment on SF-268 CNS it was 61.7%; in the experiment on SF-295 CNS, 38.9%; in the experiment with SF-539 CNS it was 54.9%. Further, the results for the growth with UACC-257 melanoma and in the experiment with M14 melanoma were 2.49% (active) and -32% (active), respectively.

On to `CO[C@@]12C=C[C@@]34CCC(=O)N3c3ccccc3[C@@H](O1)C4C2`, for which the growth in the experiment with NCI-H23 lung is 99.9%; with NCI-H226 lung, 96.8%; in the experiment on NCI-H322M lung it was 99.8%; in the experiment on HOP-62 NSCLC, 97.7%; with NCI-H460 lung it was 104%; in the experiment with HOP-92 NSCLC it was 93%. In addition, the growth is 92.7% in the experiment with NCI-H522 lung; 98.4% in the experiment on A549/ATCC NSCLC; 101% in the experiment with 786-0 renal; 105% with COLO 205 colon; 111% with DU-145 prostate; 97.5% in the experiment on K-562 leukemia. Further, the growth in the experiment with MALME-3M melanoma is 98%; with MDA-MB-231 breast, 100%; with RXF 393 renal it was 107%; in the experiment on SF-268 CNS it was 98.4%; with SF-295 CNS, 109%; in the experiment with SF-539 CNS it was 102%. In addition, the growth with UACC-257 melanoma was 101%; with M14 melanoma it was 99.5%.

As for `Cc1cccc(C)c1NC(=O)CN(CC(C)C)CC(O)COc1ccccc1` (stereo not given), the growth was 86% with NCI-H23 lung; 94.9% in the experiment with NCI-H226 lung; 97.7% with NCI-H322M lung; 90% with HOP-62 NSCLC; 111% in the experiment on NCI-H460 lung; 91.4% in the experiment on HOP-92 NSCLC. The growth in the experiment on NCI-H522 lung was 82.3%; with A549/ATCC NSCLC, 90.6%; in the experiment on 786-0 renal, 78.6%; with COLO 205 colon it was 100%; in the experiment with DU-145 prostate, 111%; with K-562 leukemia, 96%. For the same compound, the growth with MALME-3M melanoma is 103%; in the experiment with MDA-MB-231 breast it was 93.5%; with RXF 393 renal it was 103%; in the experiment on SF-268 CNS, 102%; with SF-295 CNS, 88%; with SF-539 CNS it was 97.6%. The results for the growth with UACC-257 melanoma and in the experiment on M14 melanoma were 110% and 87.8%, respectively.
